USP2a inh – USP2a (human) protease inhibition | O75604 | USP2 core, Ub-CHOP2 coupled fluorogenic reporter, 485/531 | 0.01% of 330,000 active | Potency, µM (highest dose often 38.3 µM), for inactives: top-dose activity change, negative = inhibition, usual class: inhibitors | AID 463254;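 also: potency is read from the fitted curve at half-maximal effect; plate controls were DMSO wells for no effect and full inhibition by NEM control for full effect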
Target sequence (O75604 whole entry, looked up): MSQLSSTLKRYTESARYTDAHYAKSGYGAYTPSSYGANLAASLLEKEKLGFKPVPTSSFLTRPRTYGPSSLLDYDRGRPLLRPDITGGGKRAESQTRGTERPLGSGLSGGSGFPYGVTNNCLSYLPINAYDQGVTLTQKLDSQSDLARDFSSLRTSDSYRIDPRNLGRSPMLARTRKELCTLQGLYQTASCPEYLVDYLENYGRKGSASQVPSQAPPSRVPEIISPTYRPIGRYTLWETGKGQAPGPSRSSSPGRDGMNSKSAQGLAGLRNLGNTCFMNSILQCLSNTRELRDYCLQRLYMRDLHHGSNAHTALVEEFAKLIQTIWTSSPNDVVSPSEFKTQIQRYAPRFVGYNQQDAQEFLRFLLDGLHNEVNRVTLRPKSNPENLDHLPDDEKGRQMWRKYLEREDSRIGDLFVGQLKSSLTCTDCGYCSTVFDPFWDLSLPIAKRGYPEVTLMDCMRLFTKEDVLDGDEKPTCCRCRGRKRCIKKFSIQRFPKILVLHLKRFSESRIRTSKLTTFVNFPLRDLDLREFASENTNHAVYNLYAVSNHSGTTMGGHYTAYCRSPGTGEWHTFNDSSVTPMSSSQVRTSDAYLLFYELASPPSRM
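USP2 core (10nM final) preincubated 30min RT with compound in 20mM Tris-HCl pH 8.0, 2mM CaCl2, 2mM beta-mercaptoethanol, 0.05% CHAPS; 25nM Ub-CHOP2 plus 25nM reporter substrate added, fluorescence (Ex485/Em531) read after 60min.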
L3MBTL1 inh-1 – inhibitors of human L3MBTL1. Q9Y468. AlphaScreen L3MBTL1–H3K9me1 peptide binding. Potency, µM (titrated, usually from 57.1 µM), for the others: at the highest dose activity, negative = inhibition, most hits filed as inhibitors. 0.66% of 230,000 active; also: potency is read from the fitted curve at half-maximal effect; % is scaled to controls: 0 for no effect and ±100 for the full control effect; nearly all actives have a fitted effect of over 60% in size
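First, the protein-peptide complex forms for 30 min at room temperature (L3MBTL1 50 nM, biotinylated H3K9me1 peptide 75 nM). Next, compounds are pin-transferred and incubated 30 min. Finally, AlphaScreen beads are added and read after 30 min.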
Eya2 phos inh – inhibitors of human Eya2 phosphatase activity; O00167; recombinant Eya2, OMFP fluorescence dephosphorylation (OMFP is methylfluorescein phosphate); Potency, µM (series often up to 76.9 µM), inactives show top-dose activity, negative = inhibition, most hits filed as inhibitors; AID 488837; 0.006% of 330,000 active; also: potency is read from the fitted curve at half-maximal effect; % is scaled to controls: 0 for no effect and ±100 for the full control effect
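Eya2 (0.2 uM) preincubated 10 min at ambient with compound, then OMFP substrate added at 50 uM; 10 min reaction in 50 mM HEPES pH 7.5, 50 mM NaCl, 5 uM MgCl2, 0.05% BSA, 1 mM DTT. Fluorescence read at Ex 485/Em 525 nm.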
Six1-Eya2 inh – blocks human Six1 binding to Eya2. activity change, % (no concentration beside the values). Q15475+O00167. AID 651725. 0.56% of 360,000 active. AlphaScreen GST-Six1/His-Eya2 binding, biochemical; active compounds read low; in the data active = activity change below about -65%; inconclusive = mostly about -30% to -63%; also: % is scaled to controls: 0 for no effect and ±100 for the full control effect
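GST-Six1 + His-Eya2 (5X stock: 250/500 nM); Tris pH 8.0, 300 mM NaCl, 0.05% BSA, 0.02% Tween 20; GSH donor/Ni acceptor beads; 1 h 37 °C dark; AlphaScreen readout.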
uPA generation – cell surface uPA generation inhibition; cell surface uPA generation assay, qHTS; Potency, µM (series often up to 38.3 µM), for the others: at the top dose activity change, negative = inhibition, actives largely listed as inhibitors; 0.31% of 330,000 active; active = well fitted inhibition curve with a large enough effect; inconclusive = small, poorly fitted or top-dose-only effect; inactive = no such curve, though single readings can be large or run the other way; tested in mouse RAW 264.7 cells; also: potency is read from the fitted curve at half-maximal effect; % is scaled to controls: 0 for no effect and ±100 for the full control effect; nearly all actives have a fitted effect of over 55% in size
CtBP-E1A blk – inhibitors of CtBP/E1A interaction. AlphaScreen GST-E1A/His-CtBP binding, 1536-well; active compounds read low. 0.49% of 340,000 active. AID 651724. activity change, % (concentration not given with the values); in the data active = activity change below about -65%; inconclusive = mostly about -30% to -63%; also: % is scaled to controls: 0 for no effect and ±100 for the full control effect
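AlphaScreen with 125 nM GST-E1A and 125 nM His-CtBP (5X stocks) in Tris pH 8.0, 300 mM NaCl, BSA, Tween 20, TCEP. Compounds preincubated 2 h at 37 deg C, then glutathione donor/nickel acceptor beads added for 1 h at 37 deg C in dark.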
L3MBTL1 inh-2 – blocks human L3MBTL1 methyl-lysine binding; shares compounds with L3MBTL1 inh-1; L3MBTL1 methyl-lysine binding inhibition, biochemical qHTS; Potency, µM, usual class: inhibitors; 91% of 500 active; also: potency is read from the fitted curve at half-maximal effect; nearly all actives have a fitted effect of over 70% in size
L3MBTL1 ctr – AlphaScreen signal inhibition, L3MBTL1 hit counter-screen | shares compounds with L3MBTL1 inh-1 | 500 tested, under 10 active | AlphaScreen counterscreen, signal inhibition | Potency, µM (series often up to 57.1 µM), for the others: top-dose activity change, negative = inhibition, most hits filed as inhibitors | AID 602224; also: potency is read from the fitted curve at half-maximal effect; 0% is about no effect
* marks the source's active call; other numbers are inactive results; ? = inconclusive; nt = not tested or not shown. Compounds with a hit are over-represented: about 1.2% of the library has one in this group of screens. Unless noted, calls follow the shape of the dose curve; as a rule, active = well fitted curve in the direction sought with a large enough effect; inconclusive = small, poorly fitted or top-dose-only effect, or another doubt; inactive = no such curve, though single readings can be large; an effect the other way counts as inactive or inconclusive.

SMILES	USP2a inh	L3MBTL1 inh-1	Eya2 phos inh	Six1-Eya2 inh	uPA generation	CtBP-E1A blk	others
CC1=NN(c2ccc(C(F)(F)F)cn2)C(=O)C1	1.9%	?	9.2%	-68.2*	-15.1%	?
Cc1oc(-c2ccc(F)cc2)cc1-c1nn2c(-c3ccoc3C)nnc2s1	-1.9%	17.8µM*	-6.9%	-21.0	7.5%	-28.0	L3MBTL1 inh-2=5.97*;L3MBTL1 ctr=6.1%
O=C1C(Cl)=C(N2CCCCC2)C(=O)C(Cl)=C1c1cnc(N2CCCCC2)s1	-0.1%	17.8µM*	5.8%	-7.6	-3.3%	-1.6
COc1ccc2nc(NN=C(C)c3ccccn3)cc(C)c2c1	nt	nt	nt	-89.0*	-9.4%	?
CC(=O)OCC1=C(C(=O)O)N2C(=O)[C@@H](NC(=O)CSc3ccncc3)[C@H]2SC1	-2.7%	15.8µM*	3.2%	-10.2	3.3%	-2.8	L3MBTL1 inh-2=2.99*;L3MBTL1 ctr=6.5%
COc1ccc(NC(=O)Nc2cccc3c2O[C@H](CN(C)S(=O)(=O)c2ccc(OC)cc2)[C@@H](C)CN([C@H](C)CO)C3=O)cc1	-2.3%	-2.0%	-1.5%	-6.5	2.7%	-3.2
Cn1c2ccccc2c2n[nH]c(=S)nc21	0.1%	2.2%	-5.3%	-83.0*	-1.1%	-78.8*
Cc1cc(C)c2nc(N3C(=O)C(O)=C(C(=O)c4ccco4)C3c3cccc(O)c3)sc2c1 (centres undefined)	-8.5%	31.6µM*	-17.8%	-7.7	-4.2%	-11.2	L3MBTL1 inh-2=23.8*;L3MBTL1 ctr=0.1%
CCOC(=O)c1ccc(NC(=O)CSc2nnc(CNC(=O)c3ccco3)o2)cc1	2.8%	nt	-1.4%	1.7	-0.2%	-6.1
O=C1CCCN1C(=O)CSc1nnnn1-c1ccccc1	2.9%	4.8%	28.1%	-0.5	8.2%	nt
c1ccc2c(c1)Cc1ccccc1O2	0.7%	1.7%	2.7%	-11.9	-26.5%	-12.0
O=C(Nc1ncn[nH]1)c1ccc(Cl)c(Cl)c1	-0.7%	-13.7%	12.2%	0.5	1.0%	-0.6
Cc1cc(NC(=O)Cc2cccs2)no1	2.9%	28.2µM*	-36.5%	-16.3	0.3%	-2.0	L3MBTL1 inh-2=3.36*;L3MBTL1 ctr=-20.1%
C=CCOc1cccc(C(=O)N2CCC(CCC(=O)NC3CC3)CC2)c1	-1.0%	nt	-6.3%	-17.4	1.6%	nt
O=C(C1=C(O)C(=O)N(c2nc3ccc(Cl)cc3s2)C1c1ccco1)c1ccco1 (centres undefined)	-15.8%	20µM*	7.3%	-25.9	?	-11.8	L3MBTL1 inh-2=5.97*;L3MBTL1 ctr=-3.5%
c1ccc(-c2ccc(SCc3cccnc3)nn2)nc1	0.1%	nt	4.5%	-90.6*	2.6%	-88.9*
Nc1[nH]c(N=NC(=O)c2ccc(F)cc2)c2ccccc12	0.7%	-2.2%	0.8%	-2.3	-3.6%	-23.5
CCn1cc(C(=O)O)c(=O)c2cc(F)c(N/N=C/c3ccccc3)cc21	4.6%	-4.0%	-5.1%	?	4.1%	-73.9*
O=[N+]([O-])c1cc(Cl)ccc1Sc1cccc2cccnc12	2.4%	nt	-2.7%	?	-4.9%	7.1
O=C(CSC1=NS(=O)(=O)c2ccccc2N1)N1CCCCC1	0.4%	-2.9%	-3.1%	2.3	6.8%	4.8
OCc1cn(Cc2ccc(O)c3ncccc23)cn1	0.5%	7.08µM*	0.0%	nt	nt	nt
Cc1ccc(CNC(=O)CN(C)S(=O)(=O)c2ccc(F)cc2)cc1	nt	nt	nt	1.6	-4.4%	nt
CCOC(=O)c1oc2c(c1C)C(=O)CCC2	-1.1%	-1.3%	-3.0%	2.3	3.9%	17.1
NC(=O)c1ccc(-n2nnnc2SCc2ccccc2)cc1	0.6%	nt	-2.9%	-2.8	-4.0%	1.8
Fc1ccc(/C=N/NC(=S)Nc2cccnc2)cc1	-5.3%	?	11.2%	-5.6	-8.4%	nt
SMILES	USP2a inh	L3MBTL1 inh-1	Eya2 phos inh	Six1-Eya2 inh	uPA generation	CtBP-E1A blk	others
Cc1cc(NC(c2ccc(Cl)cc2)c2ccc3cccnc3c2O)no1 (centres undefined)	-11.8%	nt	8.9%	-65.5*	-6.3%	?
COc1ccccc1NC(c1cccnc1)c1ccc2cccnc2c1O (centres undefined)	0.9%	?	-1.4%	-79.3*	-10.3%	-77.8*
Cc1cccc(NC(=O)c2cc(-c3cc(C)cc(C)c3O)n[nH]2)c1	4.0%	nt	-12.5%	-9.9	?	-3.8
CCCN(C(=O)CSc1nc(C2CC2)n(-c2ccccc2)n1)C1CCS(=O)(=O)C1 (centres undefined)	0.0%	8.5%	-2.0%	-0.6	-1.5%	-22.3
O=C(CSc1nnc2ccc(-c3cccnc3)nn12)Nc1ccccc1F	5.6%	7.8%	-32.0%	-7.1	-4.2%	-10.0
Cc1cc(C)c(S(=O)(=O)c2ccc(C(C)(C)C)cc2)c(Cl)n1	-0.5%	nt	-1.6%	1.0	-8.4%	11.3
O=[N+]([O-])c1cccc(/C=C2\CCc3cnn(C4CCS(=O)(=O)C4)c32)c1 (centres undefined)	nt	nt	nt	-1.9	nt	-1.1
CCc1ccc(/C=C/c2c([N+](=O)[O-])c(=O)n(C)c(=O)n2C)cc1	2.6%	nt	-15.6%	-19.5	6.31µM*	?
O=C(O)C(c1ccccc1)N1C(=O)c2ccccc2C1=O (centres undefined)	0.8%	-0.1%	-6.7%	14.9	18.7%	nt
COCC(=O)N1CCC(Oc2ccc(C(=O)N3C[C@H]4CC[C@H]3C4)cc2)CC1	2.2%	nt	-1.2%	0.4	-2.0%	3.8
Nc1nn(-c2ccccc2)c(N)c1N=Nc1ccccc1	3.0%	-6.1%	-4.1%	-27.6	5.01µM*	-0.2
COc1ccc(CCC(=O)Nc2ccc(C(=O)c3ccncc3)cc2)cc1	2.1%	-6.8%	-7.9%	-1.0	0.7%	-0.2
COc1cccc(/C=N/NC(=O)c2cc(-c3ccccn3)nc3ccccc23)c1O	-12.7%	-26.7%	20.6%	-74.8*	3.9%	-94.6*
O=C(O)c1ccc2c3n(nc2c1)-c1ccc(Cl)cc1CO3	-0.8%	5.01µM*	6.9%	-3.9	-9.9%	0.0	L3MBTL1 inh-2=21.2*;L3MBTL1 ctr=-3.7%
CN(CCC#N)C(=O)COC(=O)c1c2c(nc3ccccc13)/C(=C/c1ccco1)CC2	2.0%	10µM*	5.9%	?	11.0%	-12.6	L3MBTL1 inh-2=2.12*;L3MBTL1 ctr=?
